Shown are actives, neighbours in structure and some others; about 2.5% of the full set was active somewhere.
ULK1 primary: ULK1 kinase inhibitors, primary screen, biochemical, AlphaScreen; AlphaScreen Atg13 phosphorylation by ULK1, luminescence; inhibition, % at 5.96 µM; 30,000 compounds, 1.9% hits; AID 1259251, 2017; in the data active = inhibition above about 43%
ASK1 primary: ASK1 kinase inhibitors, primary screen, biochemical, AlphaScreen | Mitogen-activated protein kinase kinase kinase 5 (Homo sapiens), Q99683 | 22,000 compounds, 0.99% hits | inhibition, % at 7.44 µM | AlphaScreen MKK6 phosphorylation by ASK1, luminescence; in the data active = inhibition above about 35%
Target sequence (Q99683 whole entry, looked up): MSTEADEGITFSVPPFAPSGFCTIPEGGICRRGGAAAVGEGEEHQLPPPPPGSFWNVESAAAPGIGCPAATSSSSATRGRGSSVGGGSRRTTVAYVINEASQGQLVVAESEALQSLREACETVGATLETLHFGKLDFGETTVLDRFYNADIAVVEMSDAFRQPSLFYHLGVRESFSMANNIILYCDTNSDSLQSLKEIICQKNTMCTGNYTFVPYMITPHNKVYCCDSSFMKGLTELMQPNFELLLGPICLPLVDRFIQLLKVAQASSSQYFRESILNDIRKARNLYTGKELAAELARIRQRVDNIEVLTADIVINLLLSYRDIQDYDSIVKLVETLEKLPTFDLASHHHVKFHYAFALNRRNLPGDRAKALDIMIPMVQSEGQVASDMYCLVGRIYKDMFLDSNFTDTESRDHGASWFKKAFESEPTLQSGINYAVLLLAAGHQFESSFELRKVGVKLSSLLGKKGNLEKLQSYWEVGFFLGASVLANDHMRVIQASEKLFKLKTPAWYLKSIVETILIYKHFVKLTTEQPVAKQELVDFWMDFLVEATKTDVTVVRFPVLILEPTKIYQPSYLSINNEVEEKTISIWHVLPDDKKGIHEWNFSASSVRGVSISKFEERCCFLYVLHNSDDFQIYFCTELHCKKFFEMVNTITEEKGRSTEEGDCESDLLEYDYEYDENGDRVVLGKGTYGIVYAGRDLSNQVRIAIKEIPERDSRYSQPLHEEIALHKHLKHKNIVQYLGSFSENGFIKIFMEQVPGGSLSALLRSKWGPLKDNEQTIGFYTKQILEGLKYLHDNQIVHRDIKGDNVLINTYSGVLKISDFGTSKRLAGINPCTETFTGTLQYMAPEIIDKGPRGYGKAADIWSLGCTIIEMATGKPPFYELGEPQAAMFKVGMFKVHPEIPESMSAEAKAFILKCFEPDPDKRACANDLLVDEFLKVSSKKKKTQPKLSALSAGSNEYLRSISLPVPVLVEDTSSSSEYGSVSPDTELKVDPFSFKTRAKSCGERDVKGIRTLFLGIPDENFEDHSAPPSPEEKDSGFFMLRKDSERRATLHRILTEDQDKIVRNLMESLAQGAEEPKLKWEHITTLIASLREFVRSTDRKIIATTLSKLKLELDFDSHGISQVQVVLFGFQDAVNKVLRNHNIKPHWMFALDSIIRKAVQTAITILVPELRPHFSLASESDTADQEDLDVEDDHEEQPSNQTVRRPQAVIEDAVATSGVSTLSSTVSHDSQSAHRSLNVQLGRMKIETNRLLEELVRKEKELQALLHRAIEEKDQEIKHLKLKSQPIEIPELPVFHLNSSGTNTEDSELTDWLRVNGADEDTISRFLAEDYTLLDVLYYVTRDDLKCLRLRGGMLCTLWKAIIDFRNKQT
TruHits interf: AlphaScreen signal interference by compounds, dose response, artefact control for ASK1 inhibitor project, biochemical, TruHits beads. shares compounds with ASK1 primary. signal interference counterscreen. IC50, µM. 220 compounds, 20% hits. AID 1159604, 2016;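 active = IC50 of 10 µM or lower in the counterscreen; inactive = IC50 above 10 µM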;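 also: loss of AlphaScreen light from TruHits beads alone with no ASK1 enzyme present; potency of signal reduction so a low IC50 flags an assay artifact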
Hits are given with their value; - = inactive; . = no result given; ! = not confirmed by another sample.

SMILES	ULK1 primary	ASK1 primary	TruHits interf
Cc1cc(Nc2ccc(N3CCOCC3)cc2)nc(Nc2cccc(N(C)C)c2)n1	-	41	-
COc1cc2nc(Nc3cccc(N(C)C)c3)nc(Nc3ccccc3)c2cc1OC	-	42	4.3
Cc1ncn(-c2ccc(Nc3ncc4cccc(-c5ccc(N6CCOCC6)nc5)c4n3)cc2)n1	-	-	.
Nc1nccc(-c2ccc3nc(CCOc4ccc(CC(=O)NC5CC5)cc4)[nH]c3c2)n1	-	-	.
Cc1nn(C)c(C)c1-c1nc2ncnc(Nc3ccccc3)c2[nH]1	-	-	.
OCCNc1nc(Nc2ccc3ncccc3c2)nc2c1ncn2Cc1ccc(C(F)(F)F)cc1	-	-	.
Cc1cc(NC2CC2)nc(Nc2cccc(N(C)C)c2)n1	-	-	.
CN1CCN(c2ccc(-c3cncc(C(=O)NCc4cccc(C(F)(F)F)c4)c3)cc2)CC1	-	-	.
O=C(Cc1cn(-c2ccc(Nc3cnccn3)nn2)c2ccccc12)NCCN1CCOCC1	-	-	.
FC(F)(F)c1cccc(CNc2nc(Nc3ccc(N4CCOCC4)cc3)nc3nc[nH]c23)c1	-	45.5!	-
CCS(=O)(=O)c1ccc(-c2ccnc(Nc3ccc(S(N)(=O)=O)cc3)n2)cc1	-	-	.
O=C1CCCN1CCCNc1nc2ncnc(Nc3ccc(N4CCOCC4)cc3)c2[nH]1	-	-	.
COc1cc2nc(Nc3ccc(N4CCOCC4)cc3)nc(NCc3ccccc3)c2cc1OC	-	41	-
CC(=O)Nc1ccc(Nc2cc(C)nc(Nc3ccc(C(F)(F)F)cc3)n2)cc1	-	-	.
COc1cc2nc(Nc3ccncn3)nc(Nc3ccc(N4CCOCC4)cc3)c2cc1OC	-	-	.
CN(C)c1cccc(Nc2nc(NCCc3ccc(O)cc3)c3ncn(Cc4ccc(C(F)(F)F)cc4)c3n2)c1	-	36.8	-
CCN(CC)C(=O)C1CCCN(c2nc(Nc3cc(OC)c(OC)c(OC)c3)c3ncn(C(C)C)c3n2)C1 (configuration not stated)	-	-	.
COc1cc(/C=N/NC(=O)c2cc(C)[nH]n2)ccc1OC(=O)c1ccc([N+](=O)[O-])cc1	-	.	.
CCn1c(=O)[nH]c2ncnc(-c3ccc(NC(=O)Nc4cccc(C(=O)NC(C)C)c4)cc3)c21	-	-	.
CS(=O)(=O)Nc1cccc(-c2ccnc(Nc3cccc(S(N)(=O)=O)c3)n2)c1	-	-	.
Oc1cccc2c1CC=CC2	-	.	.
Cc1cc(NC2CCN(Cc3ccccc3)CC2)nc(Nc2cccc(N(C)C)c2)n1	-	50	8.6
c1cc(-c2ccc3cnc(Nc4ccc(-n5cnc(N6CCOCC6)n5)cc4)nc3c2)c[nH]1	-	-	.
Cc1cnc(Nc2ccccc2)nc1NCCN1CCOCC1	-	-	.
COc1ccc(CCNc2ccnc(Nc3cccc(N(C)C)c3)n2)cc1	-	38	-
SMILES	ULK1 primary	ASK1 primary	TruHits interf
O=C(Nc1ccc(N2CCOCC2)cc1)c1csc(-c2cccs2)n1	-	-	.
COc1cc2nc(Nc3cc(OC)c(OC)c(OC)c3)nc(Nc3ccc(N4CCOCC4)cc3)c2cc1OC	-	47.6	7.18
O=C(CCCl)NCC1(c2ccccc2)CCCC1	-	.	.
c1ccc(Nc2cc(-c3ccnc(Nc4ccc(N5CCOCC5)cc4)c3)nn2-c2ccccc2)cc1	-	41	-
Cn1c(Nc2nc(NCCc3ccc(O)cc3)c3[nH]cnc3n2)nc2ccccc21	-	-	.
CN1CCN(c2cc(-c3cccc(C(F)(F)F)c3)nc(-c3ccncc3)n2)CC1	-	.	.
COc1ccc(CCNc2nc(Nc3cnccn3)nc3c2ncn3C2CCCCC2)cc1	-	-	.
O=C(Nc1ccccc1)c1ccccc1Nc1ccnc(Nc2ccc(N3CCOCC3)cc2)c1	-	37	-
c1ccc(CN2CCC(Nc3nc(Nc4ccc(N5CCOCC5)cc4)nc4c3ncn4C3CCCCC3)CC2)cc1	-	50.0	8.12
CCCNc1nc(Nc2ccc(N3CCOCC3)cc2)nc2c1ncn2C1CCCCC1	-	51	-
CN(C)c1cccc(Nc2nccc(Nc3ccc4c(c3)OCO4)n2)c1	-	36	-
COc1cc2nc(Nc3cccc(N(C)C)c3)nc(NCc3ccccc3)c2cc1OC	-	-	.
CN(C)CCCOc1cc(-c2cn[nH]c2)c(F)cc1NC(=O)C(N)c1ccc(Cl)cc1 (configuration not stated)	-	-	.
NC(=O)c1cccnc1	-	.	.

Assay outcomes as filed in PubChem.
